# TRPV1 potentiator: HTS Assay for Compounds that Act as Potentiators of the Vanilloid Receptor 1; Transient receptor potential cation channel subfamily V member 1 (Homo sapiens), Q8NER1; TRPV1-expressing cells, Fluo-8 calcium influx, capsaicin EC20 potentiation; potentiation, % at 8.33 µM; 320,000 compounds, 0.02% hits; in the data active = potentiation above about 80%; inconclusive = between about 30% and that limit; note: 0% is about no effect
#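 Fluo-8 calcium influx in TRPV1-expressing cells, kinetic read (ex 480/em 520 nm). Compound added and read 3 min for agonist activity, followed by capsaicin at EC20 final and 2 min further read for enhancement.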
# D1 ag: Allosteric Agonists of the Human D1 Dopamine Receptor: qHTS. 360,000 compounds, 1% hits. activation, % at 2 µM. HEK293 T-REx D1 cells, calcium flux, agonist mode. D(1A) dopamine receptor (Homo sapiens), P21728; in the data active = activation above about 30%; note: 0% is about no effect
# Target sequence (P21728 whole entry, looked up): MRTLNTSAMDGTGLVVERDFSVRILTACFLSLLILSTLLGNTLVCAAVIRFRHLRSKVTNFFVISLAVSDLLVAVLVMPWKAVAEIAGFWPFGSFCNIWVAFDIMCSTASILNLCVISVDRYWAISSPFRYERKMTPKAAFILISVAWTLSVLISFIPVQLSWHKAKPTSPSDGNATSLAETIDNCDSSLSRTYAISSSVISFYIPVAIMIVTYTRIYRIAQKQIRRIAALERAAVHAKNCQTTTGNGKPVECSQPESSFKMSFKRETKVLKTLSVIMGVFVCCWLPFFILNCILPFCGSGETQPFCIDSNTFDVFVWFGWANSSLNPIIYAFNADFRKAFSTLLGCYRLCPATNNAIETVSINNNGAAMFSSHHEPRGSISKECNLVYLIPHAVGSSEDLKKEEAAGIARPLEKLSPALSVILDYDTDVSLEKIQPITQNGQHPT
#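 Agonism was scored from calcium flux recorded over 180 s (1 read/s) after pintool compound addition, following a 10-cycle baseline. Cells were inducible force-coupled HEK293 TREx D1, plated overnight at 30 C and loaded with no-wash calcium dye.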
# TRPV1 agonist: HTS Assay for Compounds that Act as Agonists of the Vanilloid Receptor 1; TRPV1-expressing cells, Fluo-8 calcium influx, agonist mode; 320,000 compounds, 0.19% hits; activation, % at 8.33 µM; in the data active = activation above about 80%; inconclusive = between about 30% and that limit; note: 0% is about no effect
#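 TRPV1-expressing cells were cultured overnight at 35.5C and loaded with Fluo-8 calcium dye for 40 to 90 min at room temperature. After a 10 s baseline, compound was added and calcium influx was read kinetically for 3 min (ex 480/em 520 nm).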
# D1 potentiator: Potentiators of Human D1 Dopamine Receptor: qHTS; D(1A) dopamine receptor (Homo sapiens), P21728; AID 504651, 2011; potentiation, % at 10 µM; 360,000 compounds, 0.036% hits; HEK293 TREx D1 cells, calcium flux, dopamine EC20 potentiation; in the data active = potentiation above about 30%; note: 0% is about no effect
# D1 antagonist: Antagonist of Human D 1 Dopamine Receptor: qHTS | D(1A) dopamine receptor (Homo sapiens), P21728 | HEK293 TREx D1 cells, calcium flux, dopamine EC80; stronger effect = lower value | activity change, negative = inhibition, % at 10 µM | 360,000 compounds, 3.2% hits | AID 504652, 2011; in the data active = activity change below about -30%; note: % is set by controls: 0 for no effect and ±100 for the full control effect
#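 Tetracycline-induced HEK293 T-REx cells with force-coupled D1 receptor were loaded with a no-wash calcium dye. Compound was added after a 10 s baseline and read kinetically for 180 s; EC80 dopamine was then added and calcium flux followed another 180 s.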
# * hit, by the source's call; ? = inconclusive; . = no result given. Hits are enriched below; roughly 4.2% of the tested compounds scored in any of these assays.
SMILES,TRPV1 potentiator,D1 ag,TRPV1 agonist,D1 potentiator,D1 antagonist
CCOC(=O)Cn1c(=O)n(-c2ccccc2OC)c2nc(-c3ccccc3)nc(C(N)=O)c21,.,6,.,2,11
Cc1ccc(NS(=O)(=O)c2ccccc2)c(C)c1,-5,2,-3,4,-6
COc1ccc(CCNC(=O)CCc2c(C)nc3c4c(C)cc(C)nc4nn3c2C)cc1OC,.,-1,.,-2,-6
O=C(O)c1cccc(NC(=O)c2cc3cc(Br)cc(Br)c3oc2=O)c1,.,1,.,0,6
COc1ccc(-c2nc3ccc(NS(C)(=O)=O)cc3o2)cc1,.,5,.,0,-3
Cc1ccccc1N/C(=N/S(=O)(=O)c1cc(F)ccc1F)c1ccccc1,3,3,-1,-11,-31*
N#Cc1ccc(-c2csc(NC(=O)/C=C/c3cccs3)n2)cc1,-3,1,19,-5,-44*
O=C(COC(=O)C1CCN(S(=O)(=O)c2cccs2)CC1)Nc1ccc(F)c(F)c1F,-9,10,2,-5,-36*
COc1ccccc1N1CCN(c2ccc(-c3nc(-c4ccccc4)no3)cc2[N+](=O)[O-])CC1,.,0,.,2,9
COc1ccc(OC)c(CNC(=O)c2cc(=O)[nH]c3ccc(S(=O)(=O)N4CCCCC4C)cc23)c1 (stereo not given),.,-3,.,0,11
CC(=O)c1cccc(N(CC(=O)NC2CCCC2)C(=O)c2csnn2)c1,-14,10,3,.,-39*
O=C(Nc1cccc(F)c1)Nc1cnccn1,28,6,6,-6,-31*
Cc1cc(C)c(NC(=O)CSC2=Nc3ccccc3C3=NC(CC(=O)NCc4cccs4)C(=O)N23)c(C)c1 (stereo not given),.,-1,.,0,4
Cc1ccc(NC(=O)C(=O)NCCc2sc(-c3ccc(Cl)cc3)nc2C)cc1C,.,2,.,-1,22
Cc1cc(C)nc(/N=C(\N)Nc2ccc(S(=O)(=O)O)cc2)n1,-2,2,1,-1,5
CCC(=O)NC(c1ccc(F)cc1)c1cc(Cl)c2cccnc2c1O (stereo not given),.,8,.,6,-7
COc1cc(O)oc1C=Nc1ccc(Oc2ccccc2)cc1,-9,2,?,-8,9
c1ccc2c(c1)nc(N1CCCCCC1)c1ccccc12,-5,2,5,12,15
Cc1ccc(CN=c2c([N+](=O)[O-])nn(-c3cccc(C)c3)n2O)cc1,5,-1,0,-2,-47*
Nc1c(Cl)cc(C2=NCCn3c2c2ccc([N+](=O)[O-])cc2[n+]3[O-])cc1Cl,0,1,-9,-10,-33*
CCc1ccccc1Nc1sc(C(=O)c2cccc(OC)c2)c(N)c1S(=O)(=O)c1ccccc1,.,13,.,-1,11
COC(=O)c1ccccc1NC(=O)Cn1cnc2cc(C)c(C)cc21,-9,38*,16,-4,-16
COc1ccc(C(=O)N2CC3(C)CC2CC(C)(C)C3)cc1 (stereo not given),-5,1,-1,-6,-32*
O=C(NCC(O)c1ccccc1)c1ccc(Cl)c(S(=O)(=O)N2CCCC2)c1 (stereo not given),-25,14,22,-9,-31*
COc1cccc(-c2c(C(=O)N/N=C(\C)c3cccs3)nnn2-c2nonc2N)c1,0,216*,-4,0,22
SMILES,TRPV1 potentiator,D1 ag,TRPV1 agonist,D1 potentiator,D1 antagonist
CN(Cc1ccccc1)C(=O)C1CCN(S(=O)(=O)c2ccc3c(c2)oc(=O)n3C)CC1,.,-1,.,3,6
CC(C)N(CCC(=O)c1ccc2ccccc2c1)Cc1ccccc1,-12,1,14,-7,-32*
O=C(CCCc1ccccc1)Nc1ccnn1C1CCN(Cc2ccc(CO)o2)CC1,9,1,7,7,-34*
O=C(NCc1ccccc1Cl)c1ccc2oc(=O)n(Cc3ccccc3)c2c1,.,9,.,1,-33*
CC(CNC(=O)Cn1ccc2cc(S(=O)(=O)N3CCCCC3)ccc21)c1ccccc1 (stereo not given),.,5,.,-1,-10
Cc1ccn2c(CNCCn3nc(C)cc3C)c(C(=O)N3CCCCCC3)nc2c1,-9,1,1,-7,-8
Fc1ccc(C2=NNC(=NCc3ccccc3)SC2)cc1F,-7,0,7,-9,-40*
O=C(O)CSc1nnc(-c2cccc(S(=O)(=O)N3CCOCC3)c2)n1-c1cccc(Cl)c1,4,3,-2,4,-31*
CSc1nncc(/C(C)=N\Nc2cccc(C)c2)n1,-3,2,1,-2,-17
COc1ccc(-c2nnc(SCc3ccccn3)n2C)cc1,-6,0,0,-17,2
O=C(Cn1c(-c2cccs2)cc2cc(F)ccc21)NCCCN1CCN(c2ccc(F)cc2)CC1,.,-2,.,0,-35*
C=CCNC(=O)c1onc(CSc2ccc(F)cc2)c1C(=O)NCC=C,8,1,?,-2,-15
O=C(NCCc1ccc2c(c1)OCCO2)c1cc(S(=O)(=O)N2CCCC2)ccc1Cl,-2,16,-6,-6,-32*
CCOc1ccc(C(=O)/C=C/c2cc(OC)c(OC)c(OC)c2)cc1,10,1,5,-3,-49*
C1=C(CCNc2ncnc3c2[nH]c2ccccc23)CCCC1,-29,20,80*,-5,-34*
CCOc1ccc(N(CC(=O)Nc2cccc(OC)c2)S(=O)(=O)c2c(C)noc2C)cc1,3,5,8,-7,39
COc1ccc(C(=O)N2CCC(N3CCN(c4ccccc4)CC3)CC2)cc1OC,-5,0,1,-3,-27
O=C1CN(C(=O)c2ccc(S(=O)(=O)N3CCCC3)cc2)C(c2ccc(F)cc2)c2cc(F)ccc2N1 (stereo not given),.,3,.,-1,-4
CN(C)CCCN(C(=O)c1ccc(C(=O)c2ccccc2)cc1)c1nc2ccc(F)cc2s1,7,70*,-4,-10,-33*
Cc1ccc(NC(=O)Cn2c(=O)c(C(F)(F)F)nc3ccccc32)c(C)c1,.,1,.,-2,-23
CCN(CC)CCCNC(=O)c1ccc2c(=O)n(CCc3ccccc3)c(=O)[nH]c2c1,.,1,.,-2,-16
C=C(C)CN(CC)C(=O)COc1ccc(S(=O)(=O)Nc2ccc(OC)cc2)cc1,-3,52*,27,-7,-28
